TIM10 inh = inhibits growth of TIM10 yeast strain. S. cerevisiae TIM10 strain growth, BacTiter-Glo luminescence, 24 h. inhibition, % at 10 µM. 330,000 compounds, 1.4% hits;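 active means inhibition of 40% or more at the single tested concentration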;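 further: wild-type TIM10 isogenic control strain grown at permissive 25 °C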
tim10-1 inh = tim10-1 yeast growth inhibition; AID 463190; 330,000 compounds, 2.2% hits; S. cerevisiae tim10-1 ts strain growth, BacTiter-Glo, 24 h; inhibition, % at 20 µM;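 active means inhibition of at least 40%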;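 further: mutant grown at 25 °C; 0% = DMSO wells with yeast and 100% = wells holding no yeast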
B2AR ag = agonists of human beta-2 adrenergic receptor inducing internalization | Am2.2-beta2AR cells, FAP receptor internalization, flow cytometry | response, % (no concentration beside the values) | 340,000 compounds, 0.43% hits;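 active means response above a set limit, near 3 SD of response in nonfluorescent compounds, cut at about 42% in these data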
Target sequence (P07550 whole entry, looked up): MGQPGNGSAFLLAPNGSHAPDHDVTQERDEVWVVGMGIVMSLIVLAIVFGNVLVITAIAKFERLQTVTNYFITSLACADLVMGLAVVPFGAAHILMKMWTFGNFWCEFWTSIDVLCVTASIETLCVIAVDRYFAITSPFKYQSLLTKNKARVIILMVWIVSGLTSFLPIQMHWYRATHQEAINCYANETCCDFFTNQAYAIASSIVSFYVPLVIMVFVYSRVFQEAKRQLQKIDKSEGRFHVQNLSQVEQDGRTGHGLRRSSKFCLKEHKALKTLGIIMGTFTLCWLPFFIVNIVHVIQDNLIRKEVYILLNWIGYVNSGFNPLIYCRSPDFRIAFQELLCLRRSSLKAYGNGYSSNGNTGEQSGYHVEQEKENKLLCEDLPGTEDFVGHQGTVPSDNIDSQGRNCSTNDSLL
tim23-1 inh = tim23-1 yeast growth inhibition; inhibition, % at 20 µM; S. cerevisiae tim23-1 growth, BacTiter-Glo luminescence, 24 h; 330,000 compounds, 1.3% hits; AID 463212;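 active means growth inhibition of the mutant yeast at or above 50%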;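 further: temperature-sensitive mutant grown at 25 °C; plate controls were DMSO-treated mutant yeast for no effect and medium wells lacking yeast for full effect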
PfHsp90 set2 = growth inhibition of yeast expressing Plasmodium Hsp90 | S. cerevisiae expressing PfHsp90, BacTiter-Glo ATP, 48 h; yeast lacking PDR1 and PDR3 efflux regulators | AID 504621 | inhibition, % at 9.4 µM | 310,000 compounds, 0.32% hits;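 active means every replicate shows inhibition above about 80%, whatever the replicate mean, limit read from the data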;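 further: 0% = DMSO neutral controls and 100% = 20 µM radicicol positive controls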
tim10-1 conf = confirmation of tim10-1 mutant yeast growth inhibitors; shares compounds with tim10-1 inh; S. cerevisiae tim10-1 ts strain growth, BacTiter-Glo, 24 h; inhibition, % at 20 µM; 7,400 compounds, 56% hits; AID 463213;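 active means inhibition of yeast growth at or above a set limit in either of two repeat tests at 20 µM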;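 further: tim10-1 mutant grown at permissive 25 °C to find synthetic lethal compounds; 0% = DMSO yeast wells and 100% = medium wells without yeast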
* hit, by the source's call; / = not tested or not shown. Shown are actives, neighbours in structure and some others; about 3.8% of the full set was active somewhere.

SMILES	TIM10 inh	tim10-1 inh	B2AR ag	tim23-1 inh	PfHsp90 set2	tim10-1 conf
COc1cccc(C(C)NC(=S)NCc2ccc(F)cc2)c1 (stereo unspecified)	25	42*	-5	24	-8	-1
Nc1c(-c2ccccc2)cnn1-c1ccccc1	-25	-21	2	9	10	/
O=C(OCc1ccc([N+](=O)[O-])cc1)c1cc(=O)c2ccccc2o1	2	8	0	1	4	/
CN(CCCS(=O)(=O)[O-])c1ccc(/C=C/c2ccc3ccccc3[n+]2C)cc1	8	43*	-10	39	-10	5
CCOC(=O)n1c(=O)n(Cc2ccc(F)cc2)c2ccccc21	-1	24	-6	29	-16	/
COC(=O)c1ccccc1NC(=O)c1sc(=S)n(C)c1N	35	46*	-8	30	-22	22
C=CCn1c(SCC(=O)Nc2ccc3c(c2)OCCO3)nc2cc(C(=O)O)ccc2c1=O	11	9	-4	17	0	/
CSc1ccccc1NC(=S)N/N=C/c1cccn1Cc1ccc(F)cc1	23	44*	8	12	-63	30
COc1ccc(OC)c(S(=O)(=O)Nc2ccc3[nH]c(=O)[nH]c3c2)c1	4	7	-6	-1	-4	/
Cc1ccc(C(C)C)cc1C(=O)CC1(O)C(=O)N(C)c2ccccc21 (stereo unspecified)	33	42*	-8	1	-1	32*
O=C(COC(=O)c1ccc(F)c([N+](=O)[O-])c1)NC(=O)NCc1ccccc1	22	34	36	41	5	/
Fc1ccc(/C=N/c2c(-c3ccc(F)cc3)nc3n2CCS3)cc1	18	15	-16	11	4	/
C=CCn1c(O)c(C2=c3ccccc3=NC2=O)sc1=Nc1ccc(O)cc1	6	63*	2	38	-23	25
Cc1cccc(/C=C2\CS/C(=C\c3cccc(C)c3)C2=O)c1	24	44*	6	49	3	36*
Cc1ccc([N+](=O)[O-])cc1NC(=O)CSc1n[nH]c(-c2cccnc2)n1	0	-18	-1	0	-49	/
CCOc1ccccc1CN1CCNC(=O)C1CC(=O)NC1CCCCCCC1 (stereo unspecified)	8	16	8	8	-26	/
FC(F)(F)c1nnc2c(Sc3ccccn3)nc3ccccc3n12	35	55*	32	48	/	35*
COc1ccc(C(CNC(=O)c2oc3cc(Br)ccc3c2C)N2CCCCC2)cc1 (stereo unspecified)	35	42*	-4	30	-6	-17
COc1ccccc1C/C(N)=N/OC(=O)c1ccco1	29	50*	3	43	-9	38*
Cn1ccc(NC(=O)c2ccc([N+](=O)[O-])cc2)n1	7	-9	7	0	34	/
Cc1cccc(/C(N)=N/OC(=O)c2cccnc2)c1	37	38	2	35	-47	/
Cc1ccc(OCCCC(=O)NC2CCCCC2)cc1	4	6	-3	16	24	/
Cc1cc(C)nc(NN=C(c2ccccc2)c2ccccc2)n1	25	47*	-9	42	10	24
O=C(Nc1ccc(S(=O)(=O)N2CCCCC2)cc1)c1ccc(F)cc1	35	49*	3	32	7	48*
O=C(CSc1nnc(-c2ccccc2)n1-c1ccccc1)c1cccs1	20	46*	-11	34	/	25
COC(=O)[C@@]12OC[C@]34[C@H]([C@@H](O)[C@@H]1O)[C@@]1(C)C(=O)C(O[C@@H]5OC(CO)[C@@H](O)[C@@H](O)[C@@H]5O)=C[C@@H](C)[C@@H]1C[C@H]3OC(=O)[C@H](OC(=O)/C=C(\C)C(C)(C)OC(C)=O)[C@@H]24 (stereo partly specified)	2	-3	/	-12	/	/
Cc1nc2cc(C(=O)OCC(=O)NC34CC5CC(CC(C5)C3)C4)ccc2n1-c1ccccc1	28	40*	-2	34	-4	32*
Cc1ccc2c(c1)c1c3n2CCN(C(=O)CCl)C3CCC1 (stereo unspecified)	6	43*	4	22	14	30
CC(C)NC(=O)/C(C#N)=C/c1ccc2c(c1)OCCO2	11	43*	7	30	4	34*
Cc1nn2c(-c3ccc(F)cc3)ccnc2c1Br	9	9	6	21	5	/

Screening data deposited in PubChem by several laboratories.
